Here are results for five compounds from PubChem BioAssay (NCI).

Among the test systems are SR leukemia; RPMI-8226 leukemia; OVCAR-8 ovarian; OVCAR-5 ovarian; OVCAR-4 ovarian; SK-OV-3 ovarian; IGROV1 ovarian; OVCAR-3 ovarian; NCI/ADR-RES ovarian; T-47D breast; MDA-MB-435 melanoma; SW-620 colon; MCF7 breast; HCT-116 colon; HCC-2998 colon; KM12 colon; BT-549 breast; HS 578T breast.
Assay in all cases: NCI-60 one-dose screen, 48 h (100 = growth as untreated, 0 = no growth, -100 = all killed)
Common to all, as to conditions: 10 µM unless noted

“And” between values parts separate entries of the source, which are not always exact repeats. Equal values may be shown once. About 83,000 compounds went through this panel and 20% of them were active in at least one assay; those are over-represented in the sample as a whole.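 Step 1: grow cells in 96-well plates. Step 2: add test compound at a single concentration. Step 3: incubate 48 h. Step 4: record percent growth.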 More than one record can exist for a structure, and the calls need not agree. The source made the active and inactive calls. The calls were made as follows: active = growth percent below 10; inactive = the rest.

With `CC1=C(/C=C/C(C)=C/C=C/C(C)=C/C=N/NC(=S)NC(=S)N/N=C/C=C(C)/C=C/C=C(C)/C=C/C2=C(C)CCCC2(C)C)C(C)(C)CCC1`, the growth in the test on SR leukemia was 23.6% (inactive) and 1.02% (active); with RPMI-8226 leukemia it was -2.02% (active) and -32.7% (active); with OVCAR-8 ovarian, -12.5% (active) and -74.8% (active); in the test on OVCAR-5 ovarian, -48.3% (active) and -77.7% (active); with OVCAR-4 ovarian, 17% (inactive) and -0.538% (active); in the test on SK-OV-3 ovarian it was 57.5% (inactive). In addition, the growth in the test with IGROV1 ovarian was -34.8% (active) and -39.5% (active); with OVCAR-3 ovarian it was -74.5% (active) and -99.4% (active); in the test with NCI/ADR-RES ovarian, -34% (active) and -58.9% (active); with T-47D breast, -5.98% (active); with MDA-MB-435 melanoma it was -47.1% (active) and -61.9% (active); in the test on SW-620 colon it was -73.9% (active) and -83.4% (active). The growth is 16.8% (inactive) and 9.28% (active) in the test on MCF7 breast; 6.1% (active) and -84% (active) with HCT-116 colon; 57.1% (inactive) and 12.3% (inactive) with HCC-2998 colon; -8.44% (active) and -50.7% (active) in the test on KM12 colon.
On to `O=C1c2ccccc2C(=O)c2c(NCCNCCO)ccc(NCCNCCO)c21`, for which the growth in the test on SR leukemia is 57.6% (inactive) and 5.34% (active) and -17.9% (active); in the test on RPMI-8226 leukemia, 55.6% (inactive) and 54% (inactive) and 33.8% (inactive); in the test with OVCAR-8 ovarian it was 0.849% (active) and 17.5% (inactive); with OVCAR-5 ovarian, -51.8% (active) and 43.9% (inactive) and 35.5% (inactive); in the test on OVCAR-4 ovarian it was -16.3% (active) and 1.58% (active) and 1.59% (active); in the test on SK-OV-3 ovarian, -4.52% (active) and 27.8% (inactive) and 34.9% (inactive). Moreover, the growth with IGROV1 ovarian is 29.1% (inactive) and 16.9% (inactive); with OVCAR-3 ovarian it was 64.1% (inactive) and 44.1% (inactive); in the test on NCI/ADR-RES ovarian, -24.9% (active) and 93.1% (inactive) and 102% (inactive); in the test with T-47D breast, -3.06% (active) and 10.5% (inactive) and 31.6% (inactive); with BT-549 breast, 6.06% (active) and 86.7% (inactive) and 62.6% (inactive); in the test on SW-620 colon, 12.2% (inactive) and 27.3% (inactive) and 22.2% (inactive). For the same compound, the growth with MCF7 breast was -1.56% (active) and 6.38% (active) and 2.38% (active); with HCT-116 colon, -21.4% (active) and 22.7% (inactive) and 17.7% (inactive); in the test on HCC-2998 colon, 36.6% (inactive) and 41.1% (inactive); in the test on KM12 colon it was 8.81% (active) and 41.7% (inactive) and 40.2% (inactive).
Take `CNC(=O)c1cc(Oc2ccc(NC(=O)Nc3ccc(Cl)c(C(F)(F)F)c3)cc2)ccn1`: the growth in the test on SR leukemia is -8.61% (active) and 23.9% (inactive); in the test with RPMI-8226 leukemia, -11.5% (active) and -19.3% (active); in the test with OVCAR-8 ovarian, 5.3% (active) and -16.5% (active); in the test on OVCAR-5 ovarian, 16.6% (inactive) and 15.4% (inactive); with OVCAR-4 ovarian, 26.2% (inactive) and 25.2% (inactive); in the test on SK-OV-3 ovarian it was -20.9% (active) and 12.5% (inactive). Also, the growth in the test with OVCAR-3 ovarian is 18.9% (inactive) and 3.16% (active); in the test on HS 578T breast it was -8.13% (active); in the test on NCI/ADR-RES ovarian it was -10.9% (active) and -12.5% (active); in the test with T-47D breast, -8.57% (active) and 7.49% (active); with BT-549 breast, -1.7% (active) and 24.4% (inactive); in the test with MDA-MB-435 melanoma, -27.3% (active) and -35.2% (active). The growth is 13.5% (inactive) and 5.39% (active) in the test with SW-620 colon; 2.9% (active) and 3.7% (active) with MCF7 breast; 0.741% (active) and 9.24% (active) with HCT-116 colon; -25.4% (active) with HCC-2998 colon; 2.65% (active) and -14.7% (active) in the test on KM12 colon.
On to `Cn1c(=O)n(-c2ccc(C(C)(C)C#N)cc2)c2c3cc(-c4cnc5ccccc5c4)ccc3ncc21`, for which the growth was 2.04% (active) and -5.13% (active) in the test with SR leukemia; 8.42% (active) with RPMI-8226 leukemia; 1.15% (active) and -10.2% (active) in the test with OVCAR-8 ovarian; 10.4% (inactive) and 19.4% (inactive) with OVCAR-5 ovarian; -5.93% (active) and 0.981% (active) in the test on OVCAR-4 ovarian; -28.9% (active) and -13% (active) in the test with SK-OV-3 ovarian. Besides, the growth is -12.3% (active) and -27.9% (active) in the test on IGROV1 ovarian; 13.7% (inactive) and -10.6% (active) with OVCAR-3 ovarian; 1.89% (active) and -0.868% (active) with NCI/ADR-RES ovarian; -12.2% (active) and -4.13% (active) in the test with T-47D breast; -8.12% (active) and -14.5% (active) in the test on BT-549 breast; 2.94% (active) and 5.92% (active) with MDA-MB-435 melanoma. Also, the growth was 8% (active) and 3.15% (active) with SW-620 colon; 4.64% (active) and -3.88% (active) in the test on MCF7 breast; 16.8% (inactive) and 13% (inactive) in the test with HCT-116 colon; 1.76% (active) and 7.09% (active) with HCC-2998 colon; 3.33% (active) and -9.75% (active) in the test with KM12 colon.
Take `CNc1ccc2nc3ccc(=[N+](C)C)cc-3sc2c1`: the growth with SR leukemia was 20.3% (inactive) and 28.5% (inactive); in the test on RPMI-8226 leukemia, 21.3% (inactive) and 8.61% (active); in the test on OVCAR-8 ovarian it was -15.7% (active) and -26.8% (active); in the test with OVCAR-5 ovarian, -8.49% (active) and -6.9% (active); in the test on OVCAR-4 ovarian it was -14.7% (active); with SK-OV-3 ovarian, 35.2% (inactive) and 18.6% (inactive). For the same compound, the growth was 3.81% (active) and -25.6% (active) in the test on IGROV1 ovarian; -7.57% (active) and -9.51% (active) in the test on OVCAR-3 ovarian; -15% (active) and 20.2% (inactive) in the test on HS 578T breast; 2.25% (active) and 1.64% (active) in the test on NCI/ADR-RES ovarian; -12.4% (active) and -16.3% (active) in the test with T-47D breast; 49.1% (inactive) in the test on BT-549 breast. For the same compound, the growth with SW-620 colon is 0.782% (active) and 2.58% (active); in the test on MCF7 breast, -65.8% (active) and -27.2% (active); in the test with HCT-116 colon, -8.61% (active) and -49.3% (active); in the test on HCC-2998 colon it was 31.5% (inactive) and 33.6% (inactive); with KM12 colon, 18.2% (inactive) and 14.2% (inactive).
